From PubChem BioAssay
Only some compounds are listed: those with a hit (about 18% of all), similar ones and a draw of the others.
Six1-Eya2 blk = blocks human Six1 binding to Eya2 | AlphaScreen GST-Six1/His-Eya2 binding, biochemical; active compounds read low | activity change, % (no concentration beside the values) | 360,000 compounds, 0.56% hits; in the data active means activity change below about -65%; inconclusive means mostly about -30% to -63%
Target sequence (O00167 whole entry, looked up): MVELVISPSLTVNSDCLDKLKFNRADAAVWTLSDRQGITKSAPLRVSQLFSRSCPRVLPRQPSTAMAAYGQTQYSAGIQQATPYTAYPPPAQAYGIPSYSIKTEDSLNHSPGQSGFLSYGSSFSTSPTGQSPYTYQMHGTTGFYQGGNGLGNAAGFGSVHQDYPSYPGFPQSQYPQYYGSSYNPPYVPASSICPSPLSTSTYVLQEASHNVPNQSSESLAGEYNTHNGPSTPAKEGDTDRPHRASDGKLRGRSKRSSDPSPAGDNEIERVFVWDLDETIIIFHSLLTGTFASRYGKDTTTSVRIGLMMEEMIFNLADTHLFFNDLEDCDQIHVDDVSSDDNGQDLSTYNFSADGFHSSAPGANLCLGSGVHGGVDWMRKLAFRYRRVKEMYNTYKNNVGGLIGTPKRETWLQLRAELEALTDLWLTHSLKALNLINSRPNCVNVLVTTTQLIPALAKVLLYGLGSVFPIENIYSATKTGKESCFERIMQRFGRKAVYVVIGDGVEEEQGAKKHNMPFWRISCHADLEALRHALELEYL
Target sequence (Q15475 whole entry, looked up): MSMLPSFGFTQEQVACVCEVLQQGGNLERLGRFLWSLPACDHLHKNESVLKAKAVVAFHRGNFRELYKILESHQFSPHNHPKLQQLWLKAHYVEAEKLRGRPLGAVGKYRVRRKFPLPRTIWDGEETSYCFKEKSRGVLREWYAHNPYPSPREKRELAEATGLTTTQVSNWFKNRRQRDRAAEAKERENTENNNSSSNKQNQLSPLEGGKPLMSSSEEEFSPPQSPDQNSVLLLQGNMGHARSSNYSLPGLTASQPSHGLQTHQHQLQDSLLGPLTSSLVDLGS
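GST-Six1 + His-Eya2 (5X stock: 250/500 nM); Tris pH 8.0, 300 mM NaCl, 0.05% BSA, 0.02% Tween 20; GSH donor/Ni acceptor beads; 1 h 37 °C dark; AlphaScreen readout.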
CtBP-E1A blk = inhibitors of CtBP/E1A interaction; AlphaScreen GST-E1A/His-CtBP binding, 1536-well; active compounds read low; 340,000 compounds, 0.49% hits; activity change, % (concentration not given with the values); in the data active means activity change below about -65%; inconclusive means mostly about -30% to -63%
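GST-E1A and His-tagged CtBP (125 nM each as 5X stock) were preincubated with pin-transferred compound for 2 h at 37 °C in the dark, then glutathione donor and nickel acceptor beads were added for 1 h before AlphaScreen reading.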
TDP1 cell CPT = DT40-hTDP1 cell growth loss with CPT. chicken DT40 Tdp1-/-;hTDP1 cells + 20 nM CPT, ATP luminescence, 48 h. Potency, µM (top dose mostly 46.2 µM), without a hit: at the highest dose activity change, negative = growth inhibition, most hits filed as inhibitors. 420,000 compounds, 12% hits; further: potency means the concentration at half of the fitted maximal effect; nearly all actives have a fitted effect of over 55% in size
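Chicken DT40 Tdp1-/- cells complemented with human TDP1, 400 cells/well, exposed to compounds plus 20 nM camptothecin for at least 48 h at 37 C; viability read as ATP content by CellTiter-Glo luminescence.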
IL1B secr inh = blocks inflammasome-driven IL-1 beta release; 360,000 compounds, 4.7% hits; THP-1 LPS/ATP IL-1B secretion, AlphaLISA, 16 h; active compounds read low; activity change, % at 57.5 µM; in the data active means activity change below about -50%; inconclusive means mostly about -30% to -49%
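Secreted IL-1B measured by AlphaLISA bead assay after 16 h compound exposure of THP-1 cells; compounds (final up to 57.5 uM) added 1 h before LPS (250 ng/mL) and ATP (1.25 mM) stimulation; lower signal means less secretion.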
TDP1 block = TDP1 (human) enzyme inhibition; Q9NUW8; 350,000 compounds, 0.28% hits; recombinant TDP1, AlphaScreen DNA substrate cleavage; Potency, µM (top dose mostly 130 µM), without a hit: top-dose activity change, negative = inhibition, hits mostly inhibitors; further: potency means the concentration at half of the fitted maximal effect; nearly all actives have a fitted effect of over 40% in size
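Here, a 5' biotin and 3' phosphotyrosine-FITC DNA oligonucleotide reports Tdp1 activity: intact substrate bridges AlphaScreen beads, while cleavage leaves a 3' phosphate and drops signal. All incubations at room temperature.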
TDP1 cell noCPT = qHTS for Inhibitors of human tyrosyl-DNA phosphodiesterase 1 (TDP1): qHTS in cells in absence of CPT | Potency, µM (highest dose often 46.2 µM), for the others: at the top dose activity change, negative = growth inhibition, hits mostly inhibitors | DT40 Tdp1-/- hTDP1 cells, no CPT, ATP luminescence, 48 h | 420,000 compounds, 15% hits | AID 686978, 2013; further: potency means the concentration at half of the fitted maximal effect; nearly all actives have a fitted effect of over 55% in size
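Chicken DT40 Tdp1-/- cells complemented with human TDP1, screened without camptothecin (DMSO vehicle only), 400 cells/well. Compounds pin-transferred, cells incubated at 37 °C for at least 48 hr. Growth read as ATP-dependent luminescence (CellTiter-Glo, 30 min at RT).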
Active calls of the source: *; u = inconclusive; x = not tested or not shown; [ ] = another dose, or the depositor's remark. Unless noted, the call rests on the fitted dose curve; in most records, active means well fitted curve in the direction sought with a large enough effect; inconclusive means small, poorly fitted or top-dose-only effect, or another doubt; inactive means no such curve, though single readings can be large; an effect the other way counts as inactive or inconclusive. On the % scale 0 is the no-effect control and ±100 the full control effect.

SMILES	Six1-Eya2 blk	CtBP-E1A blk	TDP1 cell CPT	IL1B secr inh	TDP1 block	TDP1 cell noCPT
O=C(C1CCN(S(=O)(=O)Cc2ccccc2)CC1)N1CCN(c2ccc(F)cc2)CC1	x	x	23.1µM*	x	2.9%	u
O=c1cc(CN2CCN(c3ccc(F)cc3)CC2)c2cc3c(cc2o1)CCCC3	-3.0	3.1	18.4µM*	35.1	-1.9%	u
COc1cccc(-c2csc(N3CCN(C(=O)Nc4ccccc4OC)CC3)n2)c1	-5.6	-6.9	-4.4%	-3.9	9.7%[56.1 µM]	-3.4%
COc1cc(C(=O)NNC(=O)COc2ccc(Br)cc2)ccc1OCC(=O)N1CCOCC1	7.5	-9.7	-6.2%	9.3	x	-3.5%
Cc1ccc(OCCNC(=O)c2cccc(Oc3ccc(C(F)(F)F)cc3[N+](=O)[O-])c2)cc1	-12.6	-11.7	u	-11.4	2.7%	16.4µM*
O=C(NCCCn1ccnc1)/C(=C\c1cccs1)NC(=O)c1ccccc1	8.5	16.9	9.8%	4.2	5.3%	2.8%
Cc1ccccc1OCC(=O)Nc1cccc(S(=O)(=O)NC2=NCCCCC2)c1	-0.5	2.2	u	-8.1	x	u
CCc1nc(OCc2ccco2)c2sc3nc4c(cc3c2n1)COC(C)(C)C4	-19.6	-8.4	25.9µM*	3.7	2.3%	16.4µM*
CCCCNC(=O)c1onc(CSc2ccc(F)c(F)c2)c1C(=O)O	2.2	7.5	20.6µM*	3.5	5.1%	-9.9%
CC(/C=C1\SC(=O)N(CC(=O)Nc2ccc(O)cc2)C1=O)=C\c1ccccc1	-3.1	-9.8	-23.8%	-76.4*	4.1%	-23.8%
Cc1ccc(S(=O)(=O)NCc2ccc(C(=O)NCCc3cccc(C)c3)cc2)cc1	x	x	u	x	-0.9%	u
CC1=NCCN1S(=O)(=O)c1cc([N+](=O)[O-])ccc1Cl	3.4	14.2	1.1%	0.0	1.2%	-13.4%
Cc1ccccc1CSc1nnc(-c2cccs2)n1Cc1ccco1	-5.5	-7.1	u	-28.8	1.0%	23.1µM*
CN(CC(=O)N1CCN(Cc2ccccc2)CC1)C(=O)Cc1ccc(Cl)c(Cl)c1	-0.9	5.4	u	-12.9	0.1%	14.6µM*
Cc1ccc(-c2nnc(Nc3cccc(Br)c3)c3ccccc23)cc1S(=O)(=O)N1CCCCC1	x	x	-25.3%	x	2.9%[2.28 µM]	-23.7%
COc1ccccc1S(=O)(=O)Cc1ccc(C(=O)NCc2ccco2)o1	3.9	-4.7	-3.5%	-26.3	2.4%	1.3%
OC(c1ccccc1)(c1nc(-c2ccc(F)c(Cl)c2)cs1)C(F)(F)F (configuration not stated)	5.2	13.3	u	6.8	x	16.4µM*
COC(=O)c1ccc(CSc2nnc(CS(=O)Cc3ccc(Br)cc3)n2-c2ccccc2)cc1 (configuration not stated)	-15.6	-1.1	7.31µM*	-11.0	7.9%	13µM*
Cc1nc2c(-c3ccc(F)cc3)c(C)nn2c(C)c1CCC(=O)Nc1ccc(F)cc1F	4.4	x	-19.2%	-16.6	x	-20.7%
COc1ccc(Cc2cnc(N)nc2N)cc1OC	x	x	u	x	3.7%	u
CC1(C)CC(=O)C(C2(O)C(=O)N(Cc3ccccc3)c3ccccc32)CO1 (configuration not stated)	1.6	9.3	4.61µM*	-1.5	-2.1%	5.17µM*
O=C(Nc1ccon1)c1nc[nH]c1C(=O)N1CCc2ccccc2C1	3.6	-0.7	-18.1%	-12.0	0.3%	-17.3%
Cc1ccc(-c2nnc(N3CCN(C(=O)CN4C(=O)c5ccccc5C4=O)CC3)c3ccccc23)cc1	3.8	-2.7	u	-11.9	x	u
CCc1ccc(NC(=O)c2nc(S(=O)(=O)Cc3ccccc3)ncc2Cl)cc1	x	x	x	x	0.8%	x
C=CCN1C2CCCC1CC(NC(=S)Nc1ccc(Cl)cc1)C2 (configuration not stated)	-0.4	6.0	23.1µM*	-5.0	-2.4%	u
SMILES	Six1-Eya2 blk	CtBP-E1A blk	TDP1 cell CPT	IL1B secr inh	TDP1 block	TDP1 cell noCPT
O=C(NCc1ccncc1)c1cccc(S(=O)(=O)NCc2ccccc2)c1	3.0	0.6	-3.8%	18.3	2.2%	0.1%
O=C(Nc1ccc(-c2ccco2)cc1)C1CCCN(Cc2ccc(CO)o2)C1 (configuration not stated)	-12.8	-4.9	u	-11.6	3.0%[56.1 µM]	u
CC1=C/C(=N\OC(=O)/C=C/c2ccccc2)C(C)=CC1=O	8.1	-10.8	23.1µM*	-17.2	4.1%	u
CC(=O)Nc1ccc(N/C=C/C(=O)c2ccc(C)cc2)cc1	6.4	-2.9	2.8%	-16.4	x	11.4%
Cn1c(NNC(=O)CCC2CCCCC2)cc(=O)n(C)c1=O	u	-6.9	2.7%	2.1	-1.3%	-1.8%
Cc1ccc(CN2C(=O)C(CC(C)C)Nc3ncnc(N4CCN(c5ccccc5)CC4)c32)cc1 (configuration not stated)	-22.2	-3.5	14.6µM*	u	5.3%	20.6µM*
COC(=O)CSc1nc(N2CCOCC2)c2c(c1C#N)CCCC2	-0.8	x	u	40.4	x	-19.7%
Cc1cc(NC(=O)Cc2ccccc2C)no1	-4.9	5.8	23.1µM*	0.0	x	-22.5%
COc1ccc(-c2csc(N3C(=O)CNC3=S)n2)cc1	-2.6	-9.7	0.1%	-20.8	-2.7%	0.7%
Cc1ccc(-c2cccc(CN3CCN(C4CCN(C(C)C)CC4)C(CCO)C3)c2)o1 (configuration not stated)	-16.6	-24.3	u	u	6.1%	7.31µM*
COc1ccc(N(CC(=O)Nc2ccc3c(c2)OCO3)S(=O)(=O)c2ccc(F)cc2)cc1	-10.6	-8.7	u	0.0	0.0%	u
CCCCNC(=O)C(NC(=O)Cc1cc(C(F)(F)F)cc(C(F)(F)F)c1)C(=O)c1ccccc1 (configuration not stated)	-0.7	0.0	29.1µM*	-7.7	x	u
CCOC(=O)C1CCN(C(=O)c2cccc(S(=O)(=O)N3CCc4ccccc43)c2)CC1	0.6	x	u	30.0	0.7%	u
COC(=O)c1ccc(CSC(=N)N)o1	8.2	-9.5	16.4µM*	x	2.4%	u
c1coc(CNc2c3c(nc4ncnn24)CCCC3)c1	0.2	0.5	u	5.0	0.0%	-17.3%
